Bioassay records (PubChem BioAssay)
In the library only some 14% were active in any assay of this set; here they are far more common.
Cycloheximide cs: counter-screen for Shiga toxin inhibitors: cycloheximide protein synthesis inhibition; cell reporter, cycloheximide protein synthesis inhibition counterscreen; max response, %; actives 12% (n = 300,000); AID 2314; in the data active = max response mostly above about 13%, no sharp cut-off; inactive = mostly below about 14%; note: read at 38.3 µM for the half of the compounds with a filed dose; 0% is about no effect
Shiga toxin inh: blocks Shiga toxin action in Vero cells. inhibition, % at 38.7 µM. Vero cells, Shiga toxin protein synthesis inhibition reporter. actives 9.2% (n = 290,000); in the data active = inhibition mostly above about 28%, no sharp cut-off; inactive = mostly below about 43%; note: 0% is about no effect
LmPK inh: blocks Leishmania mexicana pyruvate kinase activity. Q27686. purified LmPK, Kinase-Glo ATP luminescence, 1 h. Potency, µM (doses to about 57.5 µM), for the others: at the highest dose activity change, negative = inhibition, hits mostly inhibitors. actives 0.37% (n = 290,000). AID 1721; note: potency is the fitted concentration of half-maximal effect; % is set by controls: 0 for no effect and ±100 for the full control effect
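Purified LmPK (0.1 nM) converted ADP (0.1 mM) to ATP with PEP (0.5 mM) in imidazole buffer pH 7.2 with KCl and MgCl2, 1 h at room temperature. ATP was read by Kinase-Glo luminescence; data normalized to uninhibited and no-enzyme controls.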
NS1 function inh: influenza NS1 inhibition | Potency, µM (doses to about 46.1 µM), inactives show at the highest dose activity, positive = more growth | actives 0.4% (n = 270,000) | AID 2326; calls by dose curve; note: potency is the fitted concentration of half-maximal effect; actives are rising curves; nearly all actives have a fitted effect of over 50% in size
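Recovery from NS1-induced slow growth read by OD600 in budding yeast switched to galactose assay medium (pH 6.0, -URA) at 1:100 dilution. Compound 23 nl per well; the matching strain lacking NS1 serves as control.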
FBPA Giardia inh: Giardia lamblia aldolase inhibition. A8B2U2. purified Giardia FBPA. Potency, µM (titrated, usually from 59.6 µM), for the others: at the top dose activity, negative = inhibition, usual class: inhibitors. actives 0.71% (n = 290,000). AID 2451; note: potency is the fitted concentration of half-maximal effect; % is set by controls: 0 for no effect and ±100 for the full control effect; nearly all actives have a fitted effect of over 55% in size
Target sequence (A8B2U2 whole entry, looked up): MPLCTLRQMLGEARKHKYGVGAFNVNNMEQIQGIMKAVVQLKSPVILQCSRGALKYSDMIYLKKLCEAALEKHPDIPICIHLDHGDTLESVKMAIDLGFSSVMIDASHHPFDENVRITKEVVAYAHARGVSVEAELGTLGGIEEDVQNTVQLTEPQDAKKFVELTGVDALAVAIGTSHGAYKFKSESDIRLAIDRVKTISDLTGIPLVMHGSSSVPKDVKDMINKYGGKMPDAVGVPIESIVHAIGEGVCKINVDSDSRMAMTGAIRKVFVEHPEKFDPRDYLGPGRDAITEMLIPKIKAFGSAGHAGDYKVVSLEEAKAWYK
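40 nM FBPA preincubated 10 min at RT with compound (up to 57.5 uM final), then substrate plus GAPDH/TPI/NAD/arsenate coupling and diaphorase/resazurin added. Fluorescence read after 20 min at RT, 525/598 nm.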
An asterisk follows results filed as active; ? = inconclusive; . = no result given; [ ] = remark or other dose. Unless noted, calls come from the whole dose curve; as a rule, active = well fitted curve in the direction sought with a large enough effect; inconclusive = small, poorly fitted or top-dose-only effect, or another doubt; inactive = no such curve, though single readings can be large; an effect the other way counts as inactive or inconclusive.

SMILES	Cycloheximide cs	Shiga toxin inh	LmPK inh	NS1 function inh	FBPA Giardia inh
CC(C)(C)c1ccc(C(=O)NCC(=O)OCC(=O)Nc2ccc3c(c2)OCCO3)cc1	12*	16	4%	-12%	-1%
C[C@H](N)C(=O)NCC(=O)N[C@H]1CSSC[C@@H](C(=O)O)NC(=O)[C@H](CO)NC(=O)[C@H]([C@@H](C)O)NC(=O)[C@H](Cc2ccccc2)NC(=O)[C@H]([C@@H](C)O)NC(=O)[C@H](CCCCN)NC(=O)[C@@H](Cc2c[nH]c3ccccc23)NC(=O)[C@H](Cc2ccccc2)NC(=O)[C@H](Cc2ccccc2)NC(=O)[C@H](CC(N)=O)NC(=O)[C@H](CCCCN)NC1=O	0	-12	.	.	1%
CCCc1nnc(NC(=O)CN2CCN(C)CC2)s1	-2	-2	0%	10%	?
CN(C)c1cccc(C(=O)Nc2nnc(Cc3ccccc3)s2)c1	26*	96*	-1%	0%	-7%
COc1ccc(OC)c(S(=O)(=O)N/N=C\c2c[nH]c3ccccc23)c1	7	15	4%	-1%	-10%
CC(=O)c1cccc(OCC(=O)N2CCCc3ccccc32)c1	23*	32	1%	-1%	4%
COc1ccccc1C(=O)Nc1ccc(Br)cc1C	29*	63*	2%	-34%	-3%
S=c1[nH]nc(-c2ccc3ccccc3n2)n1-c1ccc2c(c1)OCCO2	10	30	8.9µM*	2%	13%
COc1ccc(CNC(=O)CCC(=O)Nc2nnc(C(F)(F)F)s2)cc1	-2	-7	-7%	1%	2%
O=C(C1=C[C@H](c2ccc(Br)cc2)C[C@H](OCCCCO)O1)N1CCOCC1	12*	31	7%	-2%	-5%
Cc1oc(=O)c(NC(=O)c2ccccc2)cc1C(=O)c1ccccc1	64*	101*	-12%	-107%	-9%
Fc1ccccc1/C=N/Nc1ccc(Cl)nn1	10	38*	-5%	-3%	-3%
CCc1ccc(C(=O)CSC2=C(C#N)C(c3ccco3)C(C(C)=O)=C(C)N2)cc1 (centres undefined)	30*	32	16%	?	-16%
O=C(Nc1nnc(C2CC2)s1)C1CCCO1 (centres undefined)	12	28	-2%	.	1%
O=c1[nH]c(=O)n(-c2cc(Br)c(O)c(Br)c2)cc1Br	-3	.	10%	2%	-9%
C/C(=N\NC(=S)NCc1ccccc1)c1ccc2ccccc2c1	-2	11	2%	27%	6%
O=C(CSc1nnc(NC(=O)c2ccc(F)cc2)s1)NC1CCCC1	1	4	-6%	-8%	-12%
CCN(CC)c1ccc(NC(=O)c2cccc(F)c2)c(C)c1	14	6	3%	-2%	-2%
Cc1[nH]nc(SCC(=O)N2CCC(C)CC2)c1[N+](=O)[O-]	17*	18	-2%	4%	-21%
Cc1oc(=O)c(NC(=O)c2ccc(Cl)cc2)cc1C(=O)c1ccccc1	65*	132*	-1%	-97%	-27%
COc1cccc(NC(=O)CNC(=O)[C@@H]2Cc3ccccc3CN2C(=O)OC(C)(C)C)c1	-2	-10	13%	-16%	9%
COc1ccc(/C=C2/N=C(SC)NC2=O)cc1OC	16*	13	-3%	-5%	-2%
CC12C=C(/C=C/C=C/c3ccco3)C(C)(C1)C(/C=C/c1ccco1)CC2=O (centres undefined)	.	.	.	.	-1%[12.9 µM]
CCOc1ccc(-n2nc(C(=O)NC3CCCCC3)c3ccccc3c2=O)cc1	-3	-5	4%	2%	7%
CSc1ccccc1OCc1cc(C(=O)N(C)C2CCCc3ccccc32)no1 (centres undefined)	35	50*	6%	14%	.
SMILES	Cycloheximide cs	Shiga toxin inh	LmPK inh	NS1 function inh	FBPA Giardia inh
Fc1ccccc1/C=N/Nc1nn[nH]n1	1	-13	-10%	3%	?
CSc1ccccc1COC(=O)Nc1ccccc1C	29*	36	0%	.	1%
O=C(Nc1ccc2c(c1)CCC2)c1cnn2c1NC(c1ccco1)CC2C(F)(F)F (centres undefined)	52*	90*	-3%	9%	-9%
COc1ccccc1Nc1ccc([N+](=O)[O-])cn1	21*	15	-8%	-4%	-4%
Cc1ccc(C=Nc2ccccc2C(N)=O)s1	13	-3	-5%	-2%	1%
CCN1CCN(CCNC(=O)c2ccc(CS(=O)c3ccc(Br)cc3)o2)CC1 (centres undefined)	-9	-7	-11%	1%	.
Cc1ccc(NC(=O)c2cc3ccccc3o2)cc1S(=O)(=O)N(C)C	54*	78	1%	10%	3%
CN1CCN(NC(=O)c2cc(-c3ccc(Br)s3)nc3ccccc23)CC1	-2	-10	-9%	11%	2%
COc1ccc(Cc2nc(-c3ccc(-n4cccc4)cc3)no2)cc1OC	14	14	-1%	-32%	-6%
Oc1ccc(N=Cc2ccc(O)c(O)c2)cc1	11	29	-13%	4%	1.6µM*
